Measurements reported in PubChem BioAssay AID493073 (Broad Institute, 2011).
The whole screen tested about 1,200 compounds, of which about 810 (68%) were called active. No rule for the calls is given here. The set was probably picked from earlier hits. Not all results are given here. Potency and affinity values are given separately.

Assay: reducers of TRPM1 reporter luminescence, concentration series – cell-based, SK-MEL-5, cherry-picked, set 3, MITF inhibitor project, dose response (AID 493073)
Conditions: SK-MEL-5 TRPM1 promoter luciferase, 24 h; series mostly up to 35 µM

outcome, inactive:
Cc1ccsc1C(=O)OCC(=O)Nc1sccc1C(N)=O
CCCCC(=O)N/C(N)=N/c1nc2ccccc2o1
Cc1ccc(-c2nc(C#N)c(NCc3ccco3)o2)cc1
O=C(NCC1CCCO1)c1cc(-c2ccc(Cl)cc2Cl)on1 (stereo not drawn)
Cc1cccc(-c2nc(C#N)c(NCc3ccco3)o2)c1
O=C(Nc1ccc2nn(-c3ccccc3)nc2c1)c1ccco1
CNc1oc(/C=C/c2cccc(OC)c2)nc1C#N
CC(C)C(=O)Nc1cccc(NC(=O)c2cc3ccccc3o2)c1
Cc1cc(Cl)ccc1NC(=O)c1ccc2c(c1)OCO2
N=c1n(CC(=O)c2ccc([N+](=O)[O-])cc2)c2ccccc2n1Cc1ccc(Cl)cc1
O=C1CN(c2ccccc2)C(=S)N1C(=O)c1ccc(Br)cc1
Cc1c(C=O)c2cc(OCc3ccccc3)ccc2n1C
CC1CCCC(C)N1CCCNC(=O)c1cc2c(s1)-c1ccccc1OC2 (stereo not drawn)
COc1ccccc1/C=C/C=N/NC(=O)c1cccs1
Cc1ccc(SCCSc2ncccn2)cc1
CC(C)(C)c1cc(NCCCn2ccnc2)n2ncc(-c3ccccc3)c2n1
Nc1c(-c2ccccc2)cnc2c(-c3ccccc3)cnn12
c1cc(CSc2nnc(-c3ccc4c(c3)OCO4)o2)ccn1
O=C(Nc1nc2ccccc2s1)c1ccccc1[N+](=O)[O-]
COc1cc(SC)ccc1C(=O)NCCOc1ccccc1Cl
Cc1ccc(NC(=O)Nc2ccccc2)nc1
Cc1cnn(C(=S)NCCc2ccccc2)c1
COc1ccc(C)c2sc(N(CCN(C)C)C(=O)/C=C/c3cccs3)nc12
CN(C)CCCN(C(=O)CCc1ccccc1)c1nc2ccc(Br)cc2s1
O=C(CSC(=S)N1CCCCC1)c1c(F)cccc1F
COc1ccc(CNC(=O)CN2C(=O)C3C4C=CC(C4)C3C2=O)cc1 (stereo not drawn)
COC(=O)c1c(C)[nH]c(/C=N/Nc2ccccc2)c1C
COc1cc(CN2CCC(C(N)=O)CC2)ccc1OCc1ccccc1
O=C(Nc1cc2c(cc1Cl)OCCO2)c1ccco1
CCOC(=O)c1sc(-c2ccccc2)cc1N
Cc1nn2c(N)c(-c3ccccc3)cnc2c1-c1ccccc1
CC(=O)Nc1cccc2c1Cc1ccccc1-2
CN(C)CCNC(=O)COc1ccc(C23CC4CC(CC(C4)C2)C3)cc1
Cc1ccc(-n2ncc3c(SCC(N)=O)ncnc32)cc1C
Cn1c(/C=C/c2ccc(Cl)cc2)nc2ccccc2c1=O
Fc1cccc(Cl)c1CSc1nnc(-c2ccncc2)o1
Cc1ccc(OCC(=O)Nc2ccccc2F)cc1
CSc1nc(N)n2nc(-c3ccc(Cl)cc3)cc2n1
O=[N+]([O-])c1ccccc1OCCOc1ccccc1[N+](=O)[O-]
COc1ccc(NC(=O)Nc2ccc(F)c(F)c2)c(OC)c1
O=C(c1cc2ccccc2oc1=O)N(Cc1ccccc1)C1CCS(=O)(=O)C1 (stereo not drawn)
O=C(CCCc1ccccc1)N1CCN(C2CCCCC2)CC1
N=C1C(c2nc3ccccc3[nH]2)=C(O)CN1C1CCCCC1
c1ccc(OCc2nc3ccccc3[nH]2)cc1
Cc1c(C(=O)N(CCO)Cc2ccccc2)oc2c(F)cccc12
Cc1ccc(NC(=O)Cc2noc3ccccc23)cc1
C=CCNC(=O)c1ccc2nc(Cc3ccc(OC)cc3)oc2c1
Cc1c(C(=O)Nc2ccc(S(=O)(=O)N(C)C3CCN(C)CC3)cc2)oc2c(Cl)cccc12
c1ccc(CSc2nnc(-c3ccco3)n2Cc2ccco2)cc1
Cc1cccc(NC(=O)Cc2ccc(Br)cc2)n1
O=C(NC1CC1)C1CCN(S(=O)(=O)c2ccc(Cl)c([N+](=O)[O-])c2)CC1
CN(c1ccc(O)cc1)c1nc(O)c(C2=c3ccccc3=NC2=O)s1
CCOC(=O)c1cc(-c2ccc(OC)cc2)n[nH]1
COc1c(C)cccc1C(=O)Nc1ccc(N2CCN(S(C)(=O)=O)CC2)cc1
Cc1ccc2oc(Nc3nc(C)c(C)c(C)n3)nc2c1
Cc1c(OCC(=O)NC2CC(C)(C)NC(C)(C)C2)ccc2c1oc(=O)c1ccccc12
O=C1c2ccccc2C(=O)N1CCSc1ccccc1
COc1cc(OC)cc(C(=O)Nc2ccc3c(c2)OCCO3)c1
CN(C)CCNC(=O)/C(=C/c1ccc(-c2ccc(Cl)cc2)o1)NC(=O)c1ccccc1
CN(C)/C=N/c1ncc(C(=O)c2ccccc2)s1
Cc1csc(N/N=C/c2ccc([N+](=O)[O-])cc2)n1
CC(=O)c1sc(N/N=C\c2ccc(N(C)C)cc2)nc1C
C(=N\Nc1cc(N2CCCCC2)ncn1)/c1ccco1
COc1ccc(-c2csc(N(C)C(=O)c3ccco3)n2)cc1
O=C(/C=C/c1ccccc1Cl)NC1CCCCC1
N#C/C(=C\c1c[nH]c2ccccc12)C(=O)NC1CC1
N#C/C(=C\c1cccs1)C(=O)NCC1CCCO1 (stereo not drawn)
CCC1CCCCN1CCCNC(=O)c1cn(CC)c2ccc(S(=O)(=O)N(C)C3CCCCC3)cc2c1=O (stereo not drawn)
O=C(Cn1nnc(-c2ccccc2Cl)n1)N1CCCCC1
COc1ccc(CCC(=O)N2CCc3ccccc32)cc1
Cc1ccc(C(=O)Nc2ccccc2Cl)cc1
Cc1ccc(C(=O)NC2=NCCS2)cc1Cl
COc1ccc2c(c1OC)C(=O)N(c1ccc(C)cc1)C2
ClC1(Cl)CC1CSc1nnc(-c2ccncc2)o1 (stereo not drawn)
CCC(=O)NCCc1nc2cc(NC(=O)c3cccc([N+](=O)[O-])c3)ccc2n1C
O=C(Nc1nnc(Cc2ccccc2)s1)c1ccccc1
CC1(C)Cc2c(sc(NC(=O)Nc3ccccc3)c2C(N)=O)CO1
COC(=O)c1c(NC(=O)c2nc3ccccc3s2)sc2c1CC(C)(C)NC2(C)C
